From doi:10.1101/2024.03.05.583629

What was measured:
[1] = biological target: pT7_6His-AlfaTag-HOXD13 (human, UniProt P35453 263-343); assay: PADIT-seq; conditions: dsDNA, one strand shown
[2] = biological target: pT7_6His-AlfaTag-ZIF268 (human, UniProt P18146 335-423); assay: PADIT-seq; conditions: dsDNA, one strand shown

pT7_6His-AlfaTag-HOXD13, sequence (P35453 263-343): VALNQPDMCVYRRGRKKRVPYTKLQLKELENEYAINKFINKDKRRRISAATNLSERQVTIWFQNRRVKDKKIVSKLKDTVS

| Sequence | binding signal [1] | binding signal [2] |
| --- | --- | --- |
| CTCGAGGATATCAAGATCTGGCCTCGGCGCGTGGTAAGGAACCTCTAGCTAGCCGACTCACTATAGGGATAATCGCCCTGAGCAAAGACC | -0.999 ± 0.124 log2FC | 0.49 ± 0.0946 log2FC |
| CTCGAGGATATCAAGATCTGGCCTCGGCCTTTTACGGGGAACCTCTAGCTAGCCGACTCACTATAGGGATAATCGCCCTGAGCAAAGACC | 3.14 ± 0.0784 log2FC | 0.0515 ± 0.0862 log2FC |
| CTCGAGGATATCAAGATCTGGCCTCGGCTCTATAAAAGGAACCTCTAGCTAGCCGACTCACTATAGGGATAATCGCCCTGAGCAAAGACC | 2.9 ± 0.0831 log2FC | 0.0429 ± 0.0922 log2FC |
| CTCGAGGATATCAAGATCTGGCCTCGGCAAATGGGCGGGAACCTCTAGCTAGCCGACTCACTATAGGGATAATCGCCCTGAGCAAAGACC | -0.536 ± 0.104 log2FC | 0.157 ± 0.0868 log2FC |
| CTCGAGGATATCAAGATCTGGCCTCGGCATTTTATACGGAACCTCTAGCTAGCCGACTCACTATAGGGATAATCGCCCTGAGCAAAGACC | 2.61 ± 0.0763 log2FC | 0.0469 ± 0.0817 log2FC |
| CTCGAGGATATCAAGATCTGGCCTCGGCGTTTTAAGTGGAACCTCTAGCTAGCCGACTCACTATAGGGATAATCGCCCTGAGCAAAGACC | 0.876 ± 0.107 log2FC | 0.00666 ± 0.106 log2FC |
| CTCGAGGATATCAAGATCTGGCCTCGGCCGCCGACGCGGAACCTCTAGCTAGCCGACTCACTATAGGGATAATCGCCCTGAGCAAAGACC | -0.893 ± 0.142 log2FC | 0.21 ± 0.115 log2FC |
| CTCGAGGATATCAAGATCTGGCCTCGGCTTTTTACAGGGAACCTCTAGCTAGCCGACTCACTATAGGGATAATCGCCCTGAGCAAAGACC | 3.18 ± 0.0923 log2FC | 0.066 ± 0.102 log2FC |
| CTCGAGGATATCAAGATCTGGCCTCGGCGCGTGGCATGGAACCTCTAGCTAGCCGACTCACTATAGGGATAATCGCCCTGAGCAAAGACC | -1.09 ± 0.127 log2FC | 0.0324 ± 0.101 log2FC |
| CTCGAGGATATCAAGATCTGGCCTCGGCCGCCAGCGCGGAACCTCTAGCTAGCCGACTCACTATAGGGATAATCGCCCTGAGCAAAGACC | -0.898 ± 0.171 log2FC | 0.462 ± 0.139 log2FC |
| CTCGAGGATATCAAGATCTGGCCTCGGCTTGTGGGCGGGAACCTCTAGCTAGCCGACTCACTATAGGGATAATCGCCCTGAGCAAAGACC | -0.943 ± 0.108 log2FC | 2.19 ± 0.0788 log2FC |
| CTCGAGGATATCAAGATCTGGCCTCGGCGGGTTAAAAGGAACCTCTAGCTAGCCGACTCACTATAGGGATAATCGCCCTGAGCAAAGACC | 0.632 ± 0.0825 log2FC | 0.0267 ± 0.0801 log2FC |
| CTCGAGGATATCAAGATCTGGCCTCGGCATATTAAAAGGAACCTCTAGCTAGCCGACTCACTATAGGGATAATCGCCCTGAGCAAAGACC | 2.69 ± 0.07 log2FC | 0.0247 ± 0.0768 log2FC |
| CTCGAGGATATCAAGATCTGGCCTCGGCTTTTTAGTGGGAACCTCTAGCTAGCCGACTCACTATAGGGATAATCGCCCTGAGCAAAGACC | 1.59 ± 0.0858 log2FC | 0.00131 ± 0.0904 log2FC |
| CTCGAGGATATCAAGATCTGGCCTCGGCGTCATAAAAGGAACCTCTAGCTAGCCGACTCACTATAGGGATAATCGCCCTGAGCAAAGACC | 2.72 ± 0.0783 log2FC | 0.00486 ± 0.0824 log2FC |
| CTCGAGGATATCAAGATCTGGCCTCGGCCTTTGGGCGGGAACCTCTAGCTAGCCGACTCACTATAGGGATAATCGCCCTGAGCAAAGACC | -0.932 ± 0.115 log2FC | 0.262 ± 0.0913 log2FC |
| CTCGAGGATATCAAGATCTGGCCTCGGCAACCTAAAAGGAACCTCTAGCTAGCCGACTCACTATAGGGATAATCGCCCTGAGCAAAGACC | -0.715 ± 0.12 log2FC | 0.113 ± 0.099 log2FC |
| CTCGAGGATATCAAGATCTGGCCTCGGCTTTTTAGAGGGAACCTCTAGCTAGCCGACTCACTATAGGGATAATCGCCCTGAGCAAAGACC | 1.39 ± 0.106 log2FC | 0.141 ± 0.108 log2FC |
| CTCGAGGATATCAAGATCTGGCCTCGGCCCCCTAAAAGGAACCTCTAGCTAGCCGACTCACTATAGGGATAATCGCCCTGAGCAAAGACC | 0.578 ± 0.0983 log2FC | 0.267 ± 0.0922 log2FC |
| CTCGAGGATATCAAGATCTGGCCTCGGCTTTTTAGTTGGAACCTCTAGCTAGCCGACTCACTATAGGGATAATCGCCCTGAGCAAAGACC | 0.658 ± 0.103 log2FC | 0.189 ± 0.0984 log2FC |
| CTCGAGGATATCAAGATCTGGCCTCGGCTATTGGGCGGGAACCTCTAGCTAGCCGACTCACTATAGGGATAATCGCCCTGAGCAAAGACC | -0.163 ± 0.106 log2FC | 0.205 ± 0.0951 log2FC |
| CTCGAGGATATCAAGATCTGGCCTCGGCCCTGTAAAAGGAACCTCTAGCTAGCCGACTCACTATAGGGATAATCGCCCTGAGCAAAGACC | 2.46 ± 0.085 log2FC | 0.046 ± 0.0931 log2FC |

| Sequence | binding signal [1] | binding signal [2] |
| --- | --- | --- |
| CTCGAGGATATCAAGATCTGGCCTCGGCTTTTTACCAGGAACCTCTAGCTAGCCGACTCACTATAGGGATAATCGCCCTGAGCAAAGACC | 0.621 ± 0.101 log2FC | 0.0254 ± 0.098 log2FC |
| CTCGAGGATATCAAGATCTGGCCTCGGCATTTTACGTGGAACCTCTAGCTAGCCGACTCACTATAGGGATAATCGCCCTGAGCAAAGACC | 2.63 ± 0.0745 log2FC | 0.139 ± 0.0815 log2FC |
| CTCGAGGATATCAAGATCTGGCCTCGGCCGCGACCGCGGAACCTCTAGCTAGCCGACTCACTATAGGGATAATCGCCCTGAGCAAAGACC | -0.85 ± 0.123 log2FC | 0.0618 ± 0.097 log2FC |
| CTCGAGGATATCAAGATCTGGCCTCGGCGCGAAGGCGGGAACCTCTAGCTAGCCGACTCACTATAGGGATAATCGCCCTGAGCAAAGACC | -1.08 ± 0.132 log2FC | 0.278 ± 0.0993 log2FC |
| CTCGAGGATATCAAGATCTGGCCTCGGCAGCGTAAAAGGAACCTCTAGCTAGCCGACTCACTATAGGGATAATCGCCCTGAGCAAAGACC | 0.403 ± 0.0993 log2FC | 0.0644 ± 0.094 log2FC |
| CTCGAGGATATCAAGATCTGGCCTCGGCGCGTGGTATGGAACCTCTAGCTAGCCGACTCACTATAGGGATAATCGCCCTGAGCAAAGACC | -1.06 ± 0.113 log2FC | 0.45 ± 0.0837 log2FC |
| CTCGAGGATATCAAGATCTGGCCTCGGCGTTTTAGCCGGAACCTCTAGCTAGCCGACTCACTATAGGGATAATCGCCCTGAGCAAAGACC | -0.579 ± 0.147 log2FC | 0.0458 ± 0.125 log2FC |
| CTCGAGGATATCAAGATCTGGCCTCGGCCGCCTACGCGGAACCTCTAGCTAGCCGACTCACTATAGGGATAATCGCCCTGAGCAAAGACC | -0.992 ± 0.109 log2FC | 1.76 ± 0.0783 log2FC |
| CTCGAGGATATCAAGATCTGGCCTCGGCGAATTAAAAGGAACCTCTAGCTAGCCGACTCACTATAGGGATAATCGCCCTGAGCAAAGACC | 1.47 ± 0.0704 log2FC | 0.0118 ± 0.0724 log2FC |
| CTCGAGGATATCAAGATCTGGCCTCGGCGTTTTATTGGGAACCTCTAGCTAGCCGACTCACTATAGGGATAATCGCCCTGAGCAAAGACC | 3.37 ± 0.0853 log2FC | 0.0618 ± 0.0949 log2FC |
| CTCGAGGATATCAAGATCTGGCCTCGGCAGATTAAAAGGAACCTCTAGCTAGCCGACTCACTATAGGGATAATCGCCCTGAGCAAAGACC | 1.14 ± 0.0686 log2FC | 0.0127 ± 0.0692 log2FC |
| CTCGAGGATATCAAGATCTGGCCTCGGCTTTTTATTTGGAACCTCTAGCTAGCCGACTCACTATAGGGATAATCGCCCTGAGCAAAGACC | 2.91 ± 0.0833 log2FC | 0.188 ± 0.0912 log2FC |
| CTCGAGGATATCAAGATCTGGCCTCGGCACGCTAAAAGGAACCTCTAGCTAGCCGACTCACTATAGGGATAATCGCCCTGAGCAAAGACC | -0.127 ± 0.102 log2FC | 0.0119 ± 0.0913 log2FC |
| CTCGAGGATATCAAGATCTGGCCTCGGCGCGTGGGTCGGAACCTCTAGCTAGCCGACTCACTATAGGGATAATCGCCCTGAGCAAAGACC | -0.691 ± 0.125 log2FC | 1.38 ± 0.0983 log2FC |
| CTCGAGGATATCAAGATCTGGCCTCGGCGCGACAGCGGGAACCTCTAGCTAGCCGACTCACTATAGGGATAATCGCCCTGAGCAAAGACC | -1.04 ± 0.131 log2FC | 0.028 ± 0.102 log2FC |
| CTCGAGGATATCAAGATCTGGCCTCGGCCGTTGGGCGGGAACCTCTAGCTAGCCGACTCACTATAGGGATAATCGCCCTGAGCAAAGACC | -0.921 ± 0.107 log2FC | 0.0419 ± 0.0862 log2FC |
| CTCGAGGATATCAAGATCTGGCCTCGGCCACATAAAAGGAACCTCTAGCTAGCCGACTCACTATAGGGATAATCGCCCTGAGCAAAGACC | 2.6 ± 0.0844 log2FC | 0.0607 ± 0.0948 log2FC |
| CTCGAGGATATCAAGATCTGGCCTCGGCAAATTAAAAGGAACCTCTAGCTAGCCGACTCACTATAGGGATAATCGCCCTGAGCAAAGACC | 2.15 ± 0.08 log2FC | 0.0496 ± 0.0856 log2FC |
| CTCGAGGATATCAAGATCTGGCCTCGGCGACTGGGCGGGAACCTCTAGCTAGCCGACTCACTATAGGGATAATCGCCCTGAGCAAAGACC | – | 0.0505 ± 0.0931 log2FC |
| CTCGAGGATATCAAGATCTGGCCTCGGCCCCCCACGCGGAACCTCTAGCTAGCCGACTCACTATAGGGATAATCGCCCTGAGCAAAGACC | – | 0.155 ± 0.108 log2FC |
| CTCGAGGATATCAAGATCTGGCCTCGGCGCGTGAGCGGGAACCTCTAGCTAGCCGACTCACTATAGGGATAATCGCCCTGAGCAAAGACC | – | 0.00935 ± 0.101 log2FC |
| CTCGAGGATATCAAGATCTGGCCTCGGCGCGTGGATTGGAACCTCTAGCTAGCCGACTCACTATAGGGATAATCGCCCTGAGCAAAGACC | – | 0.000823 ± 0.102 log2FC |
